Assay outcomes as filed in PubChem BioAssay.
ELG1 genotoxic = inducers of genotoxicity in HEK293T ELG1-luciferase cells; HEK293T ELG1-luciferase reporter, luminescence, 16 h; Potency, µM (titrated, usually from 46 µM), inactives show at the top dose activity change, positive = activation, usual class: activators; hit rate 1.3% among 330,000; further: % of control where 0% means no effect; nearly all actives have a fitted effect of over 60% in size
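Screening used a luciferase reporter fused to human ELG1 in HEK293T cells. Luminescence was read on a CCD plate imager after 16 hr exposure and 30 min ONE-Glo incubation.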
MCF10A rerep = inducers of DNA re-replication in MCF 10A breast cells. Potency, µM (titrated, usually from 46.1 µM), inactives show at the top dose activity, positive = re-replication, actives largely listed as activators. hit rate 2.9% among 350,000. MCF 10A DNA re-replication, Hoechst nuclear intensity, 48 h; further: % of control where 0% means no effect; nearly all actives have a fitted effect of over 50% in size
ELG1 DNA repair = ELG1-dependent DNA repair inhibition; HEK293T ELG1-luciferase reporter, luminescence, 16 h; DNA damage induced by 5-fluorouridine; Potency, µM (highest dose often 46.1 µM), without a hit: at the top dose activity change, negative = inhibition, hits mostly inhibitors; hit rate 2.3% among 330,000; further: on the % scale 0 is the no-effect control and ±100 the full control effect; nearly all actives have a fitted effect of over 55% in size
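In this reporter screen, reduction of luminescence relative to DMSO vehicle indicated activity. Compounds and 5-fluorouridine were added together to 2,000 cells per well, incubated for 16 hr at 37 °C, then developed with ONE-Glo.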
p53 reactivator = restores transcriptional activity of mutant p53 | H1299 p53-A138V BP100-luciferase reporter, luminescence, 24 h | Potency, µM (top dose mostly 92.2 µM), inactives show at the top dose activity change, positive = activation, usual class: activators | hit rate 0.063% among 320,000; further: % of control where 0% means no effect; nearly all actives have a fitted effect of over 45% in size
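H1299 (p53-null), stable ts p53-A138V + BP100-Luc; 1000 cells/well, Opti-MEM/10% FBS; cpd 4 pt, 1:5; 24 h, 37 deg C, 5% CO2; detection reagent 10 min RT; luminescence.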
SW480 rerep = DNA re-replication induction in SW480 cells; SW480 DNA re-replication, Hoechst DNA content imaging, 48 h; Potency, µM (highest dose often 46.1 µM), for the others: at the top dose re-replication activation, hits mostly activators; hit rate 1.8% among 340,000; AID 624297; further: % of control where 0% means no effect; nearly all actives have a fitted effect of over 55% in size
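Hoechst fluorescence of nuclei (405 nm excitation, 500-530 nm emission) measured by plate-scanning imager after 48 hr compound exposure at 37 C; re-replication scored as increased number of nuclei with elevated intensity.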
A-T KAP1 phos = potential ataxia-telangiectasia treatment; F2112 A-T fibroblasts, KAP-1 phosphorylation AlphaLISA; neocarzinostatin DNA damage 30 min before lysis; Potency, µM (series often up to 57.5 µM), without a hit: at the highest dose activation, usual class: activators; hit rate 0.19% among 320,000; further: % of control where 0% means no effect; nearly all actives have a fitted effect of over 45% in size
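hTERT-immortalized A-T patient fibroblasts (F2112), 500 cells/well in OPTI-MEM, 1% FBS, got compounds for 60 min, then NCS for 30 min at 37C. Lysates were then assayed for phospho-KAP-1 by AlphaLISA (anti-pKAP1 donor, anti-KAP1 acceptor beads), 6 hr at 25C.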
Starred values were filed as active, the others as inactive; ? = inconclusive; nt = no result shown. The list is not random: actives were taken first. Their share in the collection is about 7.1%. The call rests on the fitted dose curve; in most records, active means well fitted curve in the direction sought with a large enough effect; inconclusive means small, poorly fitted or top-dose-only effect, or another doubt; inactive means no such curve, though single readings can be large; an effect the other way counts as inactive or inconclusive. Potency means the concentration at half of the fitted maximal effect.

SMILES | ELG1 genotoxic | MCF10A rerep | ELG1 DNA repair | p53 reactivator | SW480 rerep | A-T KAP1 phos
c1cncc(-c2nnc3sc(-c4ccco4)nn23)c1 | -3% | 0% | 5% | -1% | -6% | 1%
COc1ccc2c(c1)OC[C@H]1[C@H]2N2C(=O)c3ccc(C)cc3NC(=O)[C@@]2(C)[C@H]1c1ccccc1 | 1% | 27% | 13% | -1% | 14% | 0%
Cc1ccc(-c2nc3ccccc3o2)cc1NC(=S)NC(=O)c1cc2ccccc2o1 | ? | 8% | ? | ? | ? | 14%
Cc1ccc(S(=O)(=O)Nc2ccc(O)c3ncccc23)cc1 | 5% | -13% | 3.3µM* | 12% | 19% | -6%
COc1cc(/C=C(\C#N)c2nc3ccc(C)cc3[nH]2)c([N+](=O)[O-])cc1OC | -1% | 7% | ? | 6% | -2% | -6%
O=C(Nc1nc2c(F)cc(F)cc2s1)c1ccc([N+](=O)[O-])o1 | -1% | 12µM* | ? | ? | 9.2µM* | 6%
O=C(CCCC(=O)Nc1cccc(Br)c1)N/N=C/c1cc([N+](=O)[O-])ccc1O | 12% | -2% | 15µM* | 0% | ? | 2%
O=C(CSc1nc2ccccc2nc1N1CCCCC1)N1CCN(c2ccccc2)CC1 | 3% | 4.1µM* | -24% | nt | 1% | -2%
Cc1ccc(C)c(OCCn2cc(/C=C(\C#N)C(=O)NCc3cccs3)c3ccccc32)c1 | -2% | ? | 5.8µM* | -5% | ? | 2%
Cc1c(NC(=O)C(C)OC(=O)c2ncc(Cl)c(Cl)c2Cl)c(=O)n(-c2ccccc2)n1C (stereo not given) | 1% | -2% | 19% | -2% | -40% | -9%
O=C1NC[C@@H](c2ccccc2)OC(=O)[C@H](Cc2ccc(F)cc2)C/C=C\C[C@H]1CC(=O)N(CCO)Cc1ccccc1 | -3% | 25% | 21µM* | -2% | 0% | -2%
CCN1CCN(c2nc3c(C)cccn3c(=O)c2/C=C(\C#N)C(=O)NCCOC)CC1 | 0% | 16µM* | -1% | -2% | 6.5µM* | 0%
CCc1ccc2c(c1)[C@H]1OCC[C@H]1[C@@H](c1cccs1)N2 | 3% | 5.8µM* | -1% | 14% | 5.2µM* | -1%
CC(=O)Nc1ccc2c3c(cccc13)C(=O)N(c1ccccc1)C2=O | 3% | 16% | 6% | 0% | 7% | 3%
CCOc1ccc(NC(=O)Nc2cccs2)cc1 | 4.6µM* | 0% | ? | 28% | 27% | 0%
O=C(CCl)N(Cc1cc(=O)[nH]c2ccccc12)c1ccccc1 | -18% | ? | 13µM* | -17% | 10% | 5%
CC1(C)c2cc(Cl)ccc2-n2c1cc(O)c(-c1ccccc1)c2=O | 3% | -2% | 10% | -3% | -4% | -2%
CC(C)C[C@@H](CNCC(=O)[C@H](Cc1c[nH]c2ccccc12)NC(=O)c1[nH]cnc1C(=O)N[C@@H](C)CN)NC(=O)c1nc[nH]c1C(=O)N[C@@H](C)C(=O)O | nt | 8% | nt | nt | -37% | nt
COC(=O)c1c(NC(=O)c2ccco2)sc2c1CC(C)(C)NC2(C)C | -11% | 12% | 9.2µM* | -2% | ? | 3%
Cc1ccccc1C(=O)c1c[nH]c(C(=O)N2CCN(c3ccccc3F)CC2)c1 | -3% | 22% | 23µM* | -2% | 13% | -1%
CN(c1ccccc1)S(=O)(=O)c1cccc(C(=O)NCC(=O)Nc2ccc(F)c(F)c2F)c1 | -4% | -3% | ? | -5% | -8% | -2%
COc1ccc(CCN2C(=O)c3ccccc3NC2c2cc(Cl)c(O)c(OC)c2)cc1 (stereo not given) | -6% | 2.6µM* | 7.3µM* | 3% | 8.2µM* | -4%
CCOc1ccc2nc(NCCCNS(=O)(=O)c3ccccc3)c(C#N)cc2c1 | -15% | 2.9µM* | ? | 0% | 7.3µM* | ?
CCOC(=O)C1CCCN(CC(=O)Nc2c(C(=O)OC)[nH]c3ccc(Br)cc23)C1 (stereo not given) | -20% | ? | 16µM* | -1% | 9% | -3%
O=C(CSc1ccc([N+](=O)[O-])cc1)Nc1nnc(C2CC2)s1 | 1% | -3% | 22% | 3% | -2% | 1%
SMILES | ELG1 genotoxic | MCF10A rerep | ELG1 DNA repair | p53 reactivator | SW480 rerep | A-T KAP1 phos
O=C(C1CCN(S(=O)(=O)c2ccccc2F)CC1)N1CCCC1 | -3% | 3% | 7% | 2% | 3% | 3%
Cc1cc(NC(=O)C2CCN(S(=O)(=O)c3c(C)noc3C)CC2)ccc1Br | -1% | 21µM* | 11% | -2% | ? | 22%
COCCN(C(=O)CSc1nnc(-c2ccc(C)cc2)n1N)c1c(N)n(Cc2ccccc2)c(=O)[nH]c1=O | 2% | 8% | -5% | -4% | -3% | 11%
COc1ccc(OC)c(/C=N\NC(=O)c2ccc(-c3ccccc3)cc2)c1 | -10% | ? | ? | -11% | 1% | 11%
CN(C)Cc1ccccc1Sc1cccc2ccccc12 | -3% | 13µM* | -16% | 6% | ? | 15%
Cc1ccc(-n2cnc(N)c2C(=O)c2cccc([N+](=O)[O-])c2)cc1 | -12% | 15µM* | ? | -3% | ? | -6%
CCOc1ccc(NC(=S)N2CCC(NC(=O)c3ccco3)CC2)cc1 | 2% | -1% | 18% | 12% | -6% | 2%
COc1ccc(-c2cc(C(=O)N3CCOCC3)no2)cc1 | 0.41µM* | 0% | ? | 15% | -1% | -4%
COc1ccc(OC)c(C(=O)CN2CCN(S(=O)(=O)c3ccc(Br)cc3)CC2)c1 | 2% | 23µM* | -19% | -3% | ? | 6%
CN(C)c1ccc(Nc2nc(N)c([N+](=O)[O-])c(N3CCOCC3)n2)cc1 | -7% | ? | 16µM* | 2% | ? | -11%
COc1ccc(/C=N/Nc2nc(-c3cccc(S(=O)(=O)N4CCCC4)c3)cs2)cc1OC | -7% | 13% | ? | 0% | -4% | -2%
COC(=O)c1ccc(CNC(=O)C2CCC(=O)N(CCc3ccccc3)C2)cc1 (stereo not given) | 0% | 1% | -1% | -2% | -2% | 4%
CS(=O)(=O)c1ccc(C(=O)NNC(=O)c2ccccc2-n2cccc2)cc1 | 2% | 2% | 15% | 5% | -5% | -4%
Cn1c(=NC(=O)c2ccccc2[N+](=O)[O-])sc2cc(S(C)(=O)=O)ccc21 | 8.2µM* | 2% | ? | ? | -3% | 0%
CC(CCc1ccccc1)NC(=O)c1ccc(C(=O)NC(C)CCc2ccccc2)cc1 (stereo not given) | -13% | 29% | 5.2µM* | -1% | 9% | 0%
O=C(COc1cccc2ccccc12)N1CCN(c2ccccc2)CC1 | -4% | 0% | 8.2µM* | 0% | 1% | nt
O=C(N/N=C/c1ccccc1)c1ccco1 | ? | 0% | ? | 17% | 1% | -3%
COc1cc(/C=N/Nc2nc(Nc3ccccc3)nc(-n3nc(C)cc3C)n2)cc(OC)c1OC | -16% | 15µM* | 1.8µM* | ? | ? | -4%
O=C(COC(=O)Cn1cnc2ccccc21)Nc1cccc(S(=O)(=O)N2CCOCC2)c1 | 6% | 0% | -1% | -1% | 24% | 2%
O=C(NCC(=O)N1CCCC(C(F)(F)F)C1)c1ccc2ccccc2c1 (stereo not given) | 2% | 7% | 28% | -4% | 18µM* | -5%
